In all, about 96,000 compounds went through this assay and about 80 (0.08%) were called active. Not all results are given here. Results with a measured potency or affinity are listed apart. Values without a mark were called inactive. The rule behind the calls is not given here.

The target in the experiment is Alkaline phosphatase, placental type (Homo sapiens) (UniProt P05187). Briefly: inhibition of human placental alkaline phosphatase – biochemical, luminescence, HTS (AID 690). As to conditions: purified PLAP, luminescent substrate; at 20 µM; hits give high values.
Alkaline phosphatase, placental type (Homo sapiens), sequence (P05187 whole entry, looked up): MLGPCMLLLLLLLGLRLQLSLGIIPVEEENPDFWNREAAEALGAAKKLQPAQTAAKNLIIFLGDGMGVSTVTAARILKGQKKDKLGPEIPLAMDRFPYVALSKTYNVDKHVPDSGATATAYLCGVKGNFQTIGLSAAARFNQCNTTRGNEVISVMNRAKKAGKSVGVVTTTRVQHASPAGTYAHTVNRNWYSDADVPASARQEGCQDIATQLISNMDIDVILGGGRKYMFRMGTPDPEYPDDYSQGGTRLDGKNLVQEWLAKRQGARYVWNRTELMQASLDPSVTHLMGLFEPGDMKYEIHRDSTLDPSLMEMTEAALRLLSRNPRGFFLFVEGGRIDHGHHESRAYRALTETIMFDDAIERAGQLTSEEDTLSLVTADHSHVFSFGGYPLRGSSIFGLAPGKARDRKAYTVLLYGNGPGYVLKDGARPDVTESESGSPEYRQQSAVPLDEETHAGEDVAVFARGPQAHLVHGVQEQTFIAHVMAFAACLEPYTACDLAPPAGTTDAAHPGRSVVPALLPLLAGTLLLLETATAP
As for `C[n+]1ccc(/C=C/c2ccc(Br)cc2)cc1`, the inhibition is 33.9%. Next, `CN(C)c1ccc(/C=C/c2cc[n+]([O-])cc2)cc1`: 5.5%. Take `CN(C)c1nc(C(=O)NN)nc(N(C)C)n1`: the inhibition was 21.7%. In the case of `CC1=C(/C=C/C(=O)O)C(C)(C)CCC1`, the inhibition was -32.1%. Next, `O=C(COC(=O)c1ccc(Cl)c(S(=O)(=O)N2CCCC2)c1)NC1CCCC1`: -44.5%. Under `CCn1cc(/C=C(/C#N)S(=O)(=O)c2ccccc2)cn1` stands -12.8%; under `N#C/C(=C\c1ccc[nH]1)S(=O)(=O)c1ccccc1`, -3.2%. Under `Cc1ccc(S(=O)(=O)N[C@@H](CC(C)C)C(=O)NCc2ccco2)cc1` stands 18.5%; under `CC1(C)OC(=O)C(=CNc2ccc(F)cc2)C(=O)O1`, 19.1%. Turning to `O=C(Nc1ccc(F)cc1)c1ccccc1CC[N+](=O)[O-]`, the inhibition is 8.4%. Next, `Cc1cc(C)nc(NN2C(=O)/C(=C/c3ccccc3)SC2=S)n1`: 12.4%; `COc1ccccc1/C=C1\SC(=S)N(Nc2nc(C)cc(C)n2)C1=O`: 0.7%; `Cc1cc(C)n2nc(SCc3cc(=O)oc4cc(C)c(C)cc34)nc2n1`: -31.2%.

Take `CC1(C)C(=O)Nc2ccccc2N1C(=O)COC(=O)CCSc1ccccc1`: the inhibition is 6.2%.

On to `COc1ccccc1-n1cnc(N)c1C(=O)c1ccccc1`, for which the inhibition is 4.4%.

Regarding `Cc1ccc(N2CCN(C(=O)c3ccccc3Br)CC2)c(C)c1`, the inhibition was -48.2%. Next, `CCOC(=O)c1c(N2C(=O)Nc3cc(Cl)c(Cl)cc3N2O)sc2c1CCCCC2`: -30.1%. For the molecule `CCOC(=O)c1c(-n2c(C)cc(C=O)c2C)sc2c1CCCC2`, the inhibition was -34.6%.

On to `CCOC(=O)Nc1sc(C)nc1-c1ccccc1`, for which the inhibition is 5.8%. Under `COC(=O)C1=C(C)N=C2SC(C)C(=O)N2C1c1cccc(F)c1` (stereo not drawn) stands -3.9%; under `CCOc1ccc(OCC)c(NS(=O)(=O)c2cccc3nsnc23)c1`, -1.4%.

On to `Cn1c(C(=O)NCCN2CCOCC2)cc2sccc21`, for which the inhibition was 11.3%.

In the case of `COC(=O)c1ccc2c(c1)C(C)(C)C(/C=C/c1ccc(OC)c(OC)c1OC)=[N+]2C`, the inhibition is -29.3%. Next, `COC(=O)c1ccc2nc(C)c(C)nc2c1`: 8.5%; `COC(=O)c1ccc(/C=C/C(=O)c2ccc(OC)cc2)cc1`: 15.1%; `COC(=O)c1ccc(/C=C/C(=O)c2ccc(OC)c(OC)c2)cc1`: 5.6%.

With `O=C(CCCCCN1C(=O)c2ccccc2C1=O)Nc1ccc(S(=O)(=O)N2CCCCC2)cc1`, the inhibition was 8.2%. Under `c1ccc(Cc2nn3c(Cn4nnc5ccccc54)nnc3s2)cc1` stands 15.9%; under `COc1ccc(CCNC(=O)C2CC(=O)N(C3CCCC3)C2)cc1OC` (stereo not drawn), -44.7%. Under `Cc1cc(=O)n2c(ccc3ccccc32)c1C#N` stands 8.7%; under `CCC(C)(C)NC(=O)C(c1cccs1)N(CC1CCCO1)C(=O)Cn1nnc2ccccc21` (stereo not drawn), -0.8%; under `Cc1cc(C)cc(NC(=O)CSc2nnc(-c3ccccc3)n2N)c1`, -9.3%. As to `Nc1c(-c2ccc(Cl)cc2)cnn1-c1cccc([N+](=O)[O-])c1`, the inhibition is 2.9%. Under `COc1ccc(C(=O)O/N=C(\C)c2ccccc2)cc1` stands 2.4%; under `c1ccc(Nc2cc(Nc3ccccc3)[nH]n2)cc1`, 11.7%; under `c1ccc(Nc2ccccn2)cc1`, 4.3%. Under `Cc1cc(-c2ccccc2)n2nc(C)c(C#N)c2n1` stands -0.5%; under `C=CCOC(=O)C1=C(C)NC(=O)NC1/C=C/c1ccccc1` (stereo not drawn), 16.7%. Under `O=C(Cn1ccc2ccccc2c1=O)NCCC(=O)NC1CCN(Cc2ccccc2)CC1` stands -48.7%; under `O=C(N1CCOCC1)N1CCC(n2nnc3cc(F)ccc32)CC1`, -19.8%; under `O=C(NCc1ccccc1)c1ccc(-c2ccc(F)cc2)o1`, 3.6%. Turning to `COc1ccc(-c2nc(-c3ccc(Br)o3)no2)cc1OC`, the inhibition is -40.2%.

As to `COc1ccc(-c2noc(-c3ccc(Br)o3)n2)cc1OC`, the inhibition is 29%. Under `Cc1ccc(CNC(=O)c2ccc(C#CC(C)(C)O)s2)cc1` stands 20.2%. Next, `O=C(CNS(=O)(=O)/C=C/c1ccccc1)OCC(=O)N1CCC(Cc2ccccc2)CC1`: -18.3%; `Cc1nc2c3cnn(-c4ccccc4)c3ncn2n1`: 41.1%. Next, `c1ccc(-n2ncc3c2ncn2nnnc32)cc1`: -8.9%; `CC(C)C1N=C2c3ccccc3N=C(SCC#N)N2C1=O` (stereo not drawn): -3.7%; `CC(C)C1N=C2c3ccccc3N=C(SCC(=O)NCCc3ccc(S(N)(=O)=O)cc3)N2C1=O` (stereo not drawn): -3.1%. For the molecule `CCn1c(SCC(=O)C(C)(C)C)nnc1-c1ccccc1OC`, the inhibition was 5.6%. Under `C=CCn1c(SCC(=O)c2ccc(OC)cc2)nnc1-c1cc2cccc(OC)c2o1` stands 21.9%; under `CCn1c(CSc2nc3ccccc3s2)nnc1SCC(=O)c1ccc(O)cc1O`, -26.1%; under `CCOC(=O)CNC(=O)CSc1nnc(-c2ccccc2OC)n1CC`, -10.2%. In the case of `COc1ccc(-n2nnnc2SCC(N)=O)cc1`, the inhibition was 20.8%. Under `COc1ccc(-n2nnnc2SCC(=O)c2cccc(OC)c2)cc1` stands 8.8%; under `CCn1c(CSc2nc3ccccc3s2)nnc1SCC(=O)c1ccc(Cl)cc1`, -26.1%. For the molecule `C=CCn1c(SCC(=O)Nc2ccc3c(c2)OCO3)nnc1-c1ccccc1OC`, the inhibition is -54.3%.

`COc1ccc(CNc2n[nH]c(NCc3ccc(OC)c(OC)c3)n2)cc1OC`: the inhibition was -86.4%. For `O=C(CC1(O)C(=O)Nc2ccccc21)c1cccnc1` (stereo not drawn), the inhibition is 26.9%. Consider `COc1cc2c(cc1NC(=O)CSc1nnnn1-c1ccccc1)oc1ccccc12`, for which the inhibition is 21.8%. Under `CCc1ccc(C(=O)COC(=O)C(Cc2ccccc2)NC(=O)c2ccc(Cl)cc2)cc1` (stereo not drawn) stands -8.9%; under `CCc1ccc2nc3c(c(C(=O)O)c2c1)CCC3`, 7.8%. Next, `Cc1ccc(S(=O)(=O)N2CCC(=O)N2)cc1`: -17.1%.

These data come from PubChem BioAssay AID690 (Sanford-Burnham Center for Chemical Genomics, 2007).
